Menin-MLL FL inh: qHTS Assay for Inhibitors Targeting the Menin-MLL Interaction in MLL Related Leukemias: Competition With Fluorescein Labeled MLL-derived Peptide; Fluorescence polarization, fluorescein-MLL peptide displacement from menin; FP activity change, % at 61.4 µM; 290,000 tested, under 10 active; active = well fitted curve in the direction sought with a large enough effect in the polarisation, not every such curve was filed as active; inconclusive = small, poorly fitted or top-dose-only effect, or effect the other way, or a change in a side signal; inactive = no such curve, though single readings can be large or run the other way; the % refers to the polarisation; note: % of control where 0% means no effect
MLL CXXC-DNA inh: qHTS Fluorescence Polarization Assay for Inhibitors of MLL CXXC domain - DNA interaction. Histone-lysine N-methyltransferase 2A (Homo sapiens), Q03164. MLL-CXXC / FITC-HOXA9 DNA fluorescence polarization. Potency, µM (titrated, usually from 115 µM), for the others: at the top dose activity change, negative = inhibition, actives largely listed as inhibitors. 290,000 compounds, 0.037% hits. AID 2662, 2010; active = well fitted inhibition curve with a large enough effect in the polarisation, with a control signal flat, not every such curve was filed as active; inconclusive = small, poorly fitted or top-dose-only effect, or effect the other way, or a change in a side signal; inactive = no such curve, though single readings can be large or run the other way; the % refers to the polarisation; note: potency is the fitted concentration of half-maximal effect
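Purified MLL-CXXC (added from a 7 uM solution) was preincubated 5 min at ambient with pinned compounds in 50 mM Tris-HCl pH 7.5, 50 mM NaCl, 1 mM DTT, 0.05% BSA. Fluorescein-labeled HOX-A9 DNA (50 nM solution) followed, 30 min, then polarization read.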
Menin MLL FP TR: qHTS Assay for Inhibitors Targeting the Menin-MLL Interaction in MLL Related Leukemias: Competition With Texas Red Labeled MLL-derived Mutant Peptide | Potency, µM (doses to about 61.6 µM), inactives show at the top dose FP activity change, negative = inhibition, actives largely listed as inhibitors | 270,000 compounds, 0.23% hits | AID 1768, 2009 | O00255 | Menin + Texas Red MLL mutant peptide, fluorescence polarization; active = well fitted inhibition curve with a large enough effect in the polarisation, with a control signal flat, not every such curve was filed as active; inconclusive = small, poorly fitted or top-dose-only effect, or effect the other way, or a change in a side signal; inactive = no such curve, though single readings can be large or run the other way; the % refers to the polarisation; note: potency is the fitted concentration of half-maximal effect; % of control where 0% means no effect
ClpP mod: qHTS Assay for Activators of ClpP | ATP-dependent Clp protease proteolytic subunit (Bacillus subtilis (strain 168)), P80244 | purified B. subtilis ClpP, FRET peptide cleavage, 20 min | Potency, µM (titrated, usually from 57.5 µM), inactives show at the highest dose activity change, negative = active | 340,000 compounds, 1.9% hits; active = well fitted falling curve with a large enough effect; inconclusive = small, poorly fitted or top-dose-only effect; inactive = no such curve, though single readings can be large or run the other way; note: potency is the fitted concentration of half-maximal effect; the source files actives as falling curves though it sought activators and does not explain the sign; nearly all actives have a fitted effect of over 65% in size
Target sequence (P80244 whole entry, looked up): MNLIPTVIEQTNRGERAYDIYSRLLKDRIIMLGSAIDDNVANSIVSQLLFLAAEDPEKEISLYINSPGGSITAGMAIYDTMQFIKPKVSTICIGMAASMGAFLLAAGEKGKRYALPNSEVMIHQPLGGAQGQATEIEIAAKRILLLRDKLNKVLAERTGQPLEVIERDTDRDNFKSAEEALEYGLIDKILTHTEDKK
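Buffer: 100 mM Tris/HCl pH8, 100 mM KCl, 0.05% low protease BSA, 2.5% glycerol, 0.01% Tween-20. ClpP 10 microg/mL final; 20 min RT; delta FRET normalized to ADEP and DMSO controls.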
p53 reactivation: qHTS assay for re-activators of p53 using a Luc reporter | Potency, µM (series often up to 92.2 µM), without a hit: top-dose activity change, positive = activation, most hits filed as activators | 320,000 compounds, 0.063% hits | H1299 p53-A138V BP100-luciferase reporter, luminescence, 24 h | AID 504706, 2011; active = well fitted activation curve with a large enough effect; inconclusive = small, poorly fitted or top-dose-only effect; inactive = no such curve, though single readings can be large or run the other way; note: potency is the fitted concentration of half-maximal effect; % of control where 0% means no effect; nearly all actives have a fitted effect of over 45% in size
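p53-null H1299 cells stably carrying temperature-sensitive p53-A138V and a BP100-luciferase reporter were pinned with compounds (4-point, 1:5 series) and held 24 hrs at 37 deg C. Luminescence was read 10 min after detection reagent.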
Numbers without * were called inactive; ? = inconclusive; . = not tested or not shown; ! = not confirmed by another sample; [ ] = remark or other dose. The full list was thinned out, with hits kept by preference.

SMILES | Menin-MLL FL inh | MLL CXXC-DNA inh | Menin MLL FP TR | ClpP mod | p53 reactivation
O=C(CS(=O)(=O)c1cccc2nsnc12)NCc1ccc(Cl)cc1 | . | . | . | -6% | .
COC(=O)CSc1nc(-c2ccccc2)cc(-c2ccco2)c1C#N | 19 | -8% | ? | 25µM* | 23%
O=C(NCC1CCCN(Cc2nccs2)C1)c1cccc2ccccc12 (stereo not given) | . | 12% | . | 35µM* | -1%
COC[C@H]1CCCN1c1ccc2c(c1)O[C@H](COCc1ccccc1)CN([C@H](C)c1ccccc1)S2(=O)=O | . | . | . | -24% | .
COc1cccc([C@@H]2Oc3ccc(OC)cc3C(=O)[C@H]2OC(=O)NCCc2ccc(OC)c(OC)c2)c1 | 16 | . | 8% | . | .
C=C(C)Cn1c(CCNC(=O)CC)nc2ccccc21 | -6 | 4% | 12% | 32µM* | 1%
O=C(c1cccc(Br)c1)N1CCCc2ccccc21 | 0 | -9% | ? | 0% | 18%
O=C(NCc1ccc(Cl)cc1)c1cnc(N2CCCCC2)c2ccccc12 | . | . | . | 28µM* | .
NC(=O)COc1ccc2cc(-c3ccccc3)c(=O)oc2c1 | -7 | 8% | -12% | 4% | ?
NC(=O)c1c(NC(=O)c2ccccc2)sc2c1CCc1ccccc1-2 | 1 | 13% | ? | 32µM* | ?
CC(=O)Nc1nonc1-c1nc2ccccc2n1N(C(C)=O)C(C)=O | 3 | -15% | 11% | 28µM* | -1%
Cc1ccc(N2C=Nc3ccc(C)c4nc(C)cc2c34)cc1 | -25 | -5% | 9% | 22µM* | -10%
CCn1c2ccccc2c2cc(/C=N/n3cn[nH]c3=S)ccc21 | 3 | 0% | ? | 14% | 0%
CCCCCCCCCOC(=O)CNc1nc(C#N)nc(NCC(=O)OCCCCCCCCC)n1 | . | . | . | -5% | .
CCCN1CCCc2ccccc21 | 1 | -9% | 25µM* | -3% | -2%
O=C(O)c1ccccc1NC(=O)N1c2ccccc2Sc2ccccc21 | . | . | . | 4% | .
CN(CCc1ccccn1)C(=O)Nc1ccc(F)cc1 | 0 | 1% | -2% | -1% | 8%
Cc1cc(C)n2nc(SCc3nnc(-c4ccccc4Br)o3)nc2n1 | 1 | 24% | -14% | 18µM* | -4%
Cc1cc(C)c(C#N)c(N2CCN(c3ccc(F)cc3)CC2)n1 | 2 | -5% | -4% | . | -4%
O=C(NCCCN1CCOCC1)c1cc(-c2ccc(F)cc2)nc2ccccc12 | . | . | . | 5% | 5%
O=C(OCC(=O)N1CCC(Cc2ccccc2)CC1)c1ccccc1NCCO | . | . | . | . | 6%
CC1CCN(c2oc(-c3cccc4ccccc34)nc2C#N)CC1 | 7 | 4% | 12% | 5.6µM* | 9%
CCCCn1c(NC(=O)c2ccco2)c(S(=O)(=O)c2ccc(C)cc2)c2nc3ccccc3nc21 | ? | 49% | 1% | . | 3%
COc1ccc(C2CC(c3cccs3)=NN2C(=O)CSc2nc3ccccc3s2)cc1 (stereo not given) | -1 | 14% | -9% | ? | -11%
Cc1ccc(-c2[nH]c(-c3ccccc3)nc2SCC(=O)NCC2CCCO2)cc1 (stereo not given) | 1 | 4% | -3% | 28µM*! | -7%
SMILES | Menin-MLL FL inh | MLL CXXC-DNA inh | Menin MLL FP TR | ClpP mod | p53 reactivation
CC(C)NC(=O)c1ccccc1N(Cc1ccccc1)S(C)(=O)=O | 1 | -15% | 11% | 2% | 1%
COC(=O)c1cc(=O)nc2sc(-c3ccccc3)nn12 | -2 | -7% | -5% | 28µM* | -14%
COc1ccccc1CNC(=O)CSc1ccc(-c2sc(-c3ccccc3)nc2C)nn1 | . | . | . | 28µM* | .
Cc1ccc(S(=O)(=O)c2c(N)n(Cc3ccco3)c3nc4ccccc4nc23)cc1C | ? | 4% | . | 11µM* | -8%
c1ccc(-c2c(-c3ccccc3)n(Cc3ccco3)c3ncnc(NCCCn4ccnc4)c23)cc1 | 7 | 52% | ? | 25µM* | -22%
CCOC(=O)C1CCN(S(=O)(=O)c2ccc(-c3nc4ccccc4s3)s2)CC1 | 6 | -4% | 22% | 25µM* | ?
O=c1cc[nH]c2c(C(F)(F)F)cccc12 | 0 | 8% | -12% | 28µM* | 0%
COc1cc(/C=C/C(=O)OCC(=O)NC(=O)NC(C)C)cc(S(=O)(=O)N2CCc3ccccc32)c1OC | -1 | 9% | 1% | 20µM* | 6%
Cc1ccc(CNC(=O)c2ccc(N3CCC4(CC3)CC(c3ccccc3)=NO4)c(NC(=O)c3ccccc3)c2)cc1 | . | . | . | ? | -5%
Cc1ccccc1OCCSc1nc2ccc(NC(=O)c3cccc(F)c3)cc2s1 | . | . | . | 22µM* | .
N#Cc1nc(-c2ccccc2Cl)oc1N1CCN(C(=O)c2ccco2)CC1 | 0 | 3% | ? | 3% | -11%
Cc1ccccc1C(=O)N1CC(=O)Nc2ccc(F)cc2C1c1ccc(F)cc1 (stereo not given) | 0 | -2% | ? | 32µM* | -4%
COc1ccc(OCC(=O)Nc2cccc(-c3nc4ccccc4[nH]3)c2)cc1 | 2 | -12% | ? | ? | ?
CCn1c2ccccc2c2cc(/C=N/NC(=O)c3ccccc3C)ccc21 | -2 | 5% | ? | 13µM* | ?
Brc1cc(Br)c[n+](CCc2ccccc2)c1 | . | . | . | -2% | .
CCOC(=O)c1oc2ccc(OC)cc2c1NC(=O)CN1CCN(C)CC1 | 4 | 1% | 1% | 16µM* | -7%
COC(=O)C(NS(N)(=O)=O)C(C)C (stereo not given) | 0 | . | 6% | . | .
Cc1sc(NC(=S)NC(=O)CCc2ccccc2)c(C(N)=O)c1C | 4 | 16% | -2% | 28µM* | 19%
Cc1ccc2oc(-c3cc(NC(=O)CC(C)C)ccc3Cl)nc2c1 | . | . | . | 5% | .
Cc1ccc(C(=O)N2CCCC(N(C)Cc3ccccc3)C2)s1 (stereo not given) | . | 15% | . | 22µM* | 7%
CC#C[C@]1(O)CC[C@H]2C3CCC4=CC(=O)CCC4=C3[C@@H](c3ccc(N(C)C)cc3)C[C@@]21C (stereo not given in full) | 2 | -4% | -20% | . | .
CCc1ccc(C(=O)NNC(=O)OC)cc1 | 0 | 3% | -20% | 14µM* | -3%
CN(CCc1ccccn1)C(=O)Nc1ccc(C(C)(C)C)cc1 | 3 | -3% | . | 28µM* | 9%
CCN(CC)c1ccc2cc(-c3nc(-c4cc(OC)c(OC)c(OC)c4)no3)c(=O)oc2c1 | . | . | . | -26% | .

Assay outcomes: PubChem BioAssay, National Center for Advancing Translational Sciences (NCATS)
